According to PubChem BioAssay (NCATS):
Where “and” joins values, the source holds several entries; their conditions need not be identical. Identical values can stand only once. Inconclusive results are not listed. Calls of active or inactive are those of the source. Unless noted, calls follow the shape of the dose curve; as a rule, active = well fitted curve in the direction sought with a large enough effect in the repeat runs; inconclusive = weak or mixed curves; inactive = no such curve, though single readings can be large; an effect the other way counts as inactive or inconclusive.

experiment: qHTS assay for small molecule antagonists of the retinoid-related orphan receptor gamma (ROR-gamma) signaling pathway - cell viability counter screen (AID 720652); conditions: RORgamma reporter cell line viability counter screen; series mostly up to 92.2 µM;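 also: CHO reporter cells with doxycycline-induced ROR-gamma expression; compound exposure lasted 16 hr before ATP read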
Method in brief: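 CHO RORE-LUC/TET-ROR line, 1,000 cells/well, 37 C 5% CO2 5 hr; cpd or DMSO + doxycycline induction, 16 hr. CellTiter-Glo, 30 min RT, luminescence = ATP content.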
% is scaled to controls: 0 for no effect and ±100 for the full control effect.

| SMILES | Potency |
| --- | --- |
| O=C(O)C(Br)Br | inactive |
| Nc1ccc(Cc2ccc(N)c(Cl)c2)cc1Cl | inactive |
| CC(C)Br | inactive |
| O=[N+]([O-])c1ccc(O)c([N+](=O)[O-])c1 | inactive |
| CCCC[N+](=O)[O-] | inactive |
| Cc1cc(-c2cc(C)c(N)c(C)c2)cc(C)c1N | inactive |
| CCN(N=O)C(N)=O | inactive |
| N#CC(Cl)(Cl)Cl | inactive |
| CCCCC(CC)COC(=O)c1ccc(C(=O)OCC(CC)CCCC)c(C(=O)OCC(CC)CCCC)c1 (centres undefined) | inactive |
| O=C(O)C(Br)CBr (centres undefined) | inactive |
| Nc1c(Br)cc([N+](=O)[O-])cc1[N+](=O)[O-] | inactive |
| O=C(O)C(Cl)Br (centres undefined) | inactive |
| COP(=S)(OC)SCn1nnc2ccccc2c1=O | inactive |
| Nc1ccc([N+](=O)[O-])cc1N | inactive |
| O=C(O)c1cccc(Cl)c1 | inactive |
| OCCCCO | inactive |
| O=[N+]([O-])c1cc(Cl)c(Cl)c(Cl)c1 | inactive |
| COc1ccccc1N | inactive |
| CC(C)(C)OOC(=O)c1ccccc1 | inactive |
| c1ccc(N=NNc2ccccc2)cc1 | inactive |
| COC(C)(C)C | inactive |

experiment: qHTS assay for small molecule agonists of the antioxidant response element (ARE) signaling pathway measured by Nrf2-dependant transcriptional activity - cell viability counter screen (AID 720653); conditions: ARE-bla HepG2 viability, CellTiter-Glo ATP luminescence, 16 h; stronger effect = lower value
Method in brief: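 ARE-bla HepG2 cells treated with compounds for 16 h at 37C; this counter screen measures viability as intracellular ATP by CellTiter-Glo luminescence after 30 min at room temperature.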

| SMILES | max response |
| --- | --- |
| O=C(O)C(Br)Br | -17.6% (inactive) |
| Cc1ccc(OP(=O)(Oc2ccc(C)cc2)Oc2ccc(C)cc2)cc1 | -0.985% (inactive) and -5.89% (inactive) |
| Oc1c(Cl)c(Cl)cc(Cl)c1Cl | -2.21% (inactive) |
| Nc1ccc(Cc2ccc(N)c(Cl)c2)cc1Cl | -8.13% (inactive) |
| CN(C)c1ccc(N(C)C)cc1 | -11.4% (inactive) |
| Brc1ccc(Oc2ccc(Br)cc2Br)c(Br)c1 | -0.481% (inactive) |
| O=[N+]([O-])c1c(Cl)c(Cl)c(Cl)c(Cl)c1Cl | -5.67% (inactive) and 10.2% (inactive) |
| CN1CSC(=S)N(C)C1 | -1.99% (inactive) and -0.305% (inactive) |
| ClCC(Cl)Cl | -5.62% (inactive) |
| C=CC(=O)OCCO | -2.67% (inactive) |
| CC(C)Br | -6.22% (inactive) |
| O=[N+]([O-])c1ccc(O)c([N+](=O)[O-])c1 | -10% (inactive) |
| CC(C)[N+](=O)[O-] | 1.53% (inactive) |
| CCCC[N+](=O)[O-] | -1.65% (inactive) |
| Cc1cc(-c2cc(C)c(N)c(C)c2)cc(C)c1N | -5.77% (inactive) |
| Nc1cc(Cl)ccc1O | -22.1% (inactive) |
| CCN(N=O)C(N)=O | 1.02% (inactive) |
| N#CC(Cl)(Cl)Cl | 1.54% (inactive) |
| CCCCC(CC)COC(=O)c1ccc(C(=O)OCC(CC)CCCC)c(C(=O)OCC(CC)CCCC)c1 (centres undefined) | -7.7% (inactive) |
| O=C(O)C(Br)CBr (centres undefined) | 0.981% (inactive) |

| SMILES | max response |
| --- | --- |
| Nc1c(Br)cc([N+](=O)[O-])cc1[N+](=O)[O-] | 13.3% (inactive) |
| O=[N+]([O-])c1ccccc1CCl | -9.56% (inactive) |
| Cc1cc(C)cc(OP(=O)(Oc2cc(C)cc(C)c2)Oc2cc(C)cc(C)c2)c1 | -9.8% (inactive) |
| N#CC(Br)Br | -8.42% (inactive) |
| O=C(O)C(Cl)Br (centres undefined) | 3.95% (inactive) |
| COP(=S)(OC)SCn1nnc2ccccc2c1=O | -8.53% (inactive) and -8.77% (inactive) |
| Nc1ccc([N+](=O)[O-])cc1N | 0.262% (inactive) and -5.88% (inactive) |
| O=C(O)c1cccc(Cl)c1 | -8.47% (inactive) |
| Cc1cc(N=Nc2ccccc2C)ccc1N | -2.89% (inactive) and 2.65% (inactive) |
| OCCCCO | -2.13% (inactive) |
| O=[N+]([O-])c1cc(Cl)c(Cl)c(Cl)c1 | -3.56% (inactive) |
| CC(C)(COCC1CO1)COCC1CO1 (centres undefined) | 1.11% (inactive) |
| Cc1ccc2c(c1N)C(=O)c1ccccc1C2=O | -21.8% (inactive) and -21.2% (inactive) |
| COc1ccccc1N | 6.75% (inactive) |
| CC(C)(C)OOC(=O)c1ccccc1 | 3.96% (inactive) and -1.99% (inactive) |
| c1ccc(N=NNc2ccccc2)cc1 | -24.2% (inactive) and -20.9% (inactive) |
| COC(C)(C)C | 4.13% (inactive) |
| C(CCOCC1CO1)COCC1CO1 (centres undefined) | 15.2% (inactive) |
| CN(C)c1ccc(N)cc1 | -16.3% (inactive) |
| O=[N+]([O-])/C=C/c1ccccc1 | -1.14% (inactive) |

experiment: qHTS assay for cell viability of HEK293 cells (AID 743288; active = well fitted curve in the direction sought with a large enough effect; an effect the other way counts as inactive or inconclusive; also: nearly all actives have a fitted effect of over 50% in size); conditions: ATP luminescence (CellTiter-Glo), 18 h, stronger effect = lower value
Method in brief: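 Quantitative high-throughput screen: compounds were pinned onto parental HEK293 cells (2,000 per well) after a minimum 5 h settling at 37 C, incubated 18 h at 37 C, and intracellular ATP measured by luciferase luminescence.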

| SMILES | max response |
| --- | --- |
| O=C(O)C(Br)Br | -1.04% (inactive) |
| Cc1ccc(OP(=O)(Oc2ccc(C)cc2)Oc2ccc(C)cc2)cc1 | -12.3% (inactive) and -24.8% (inactive) |
| Oc1c(Cl)c(Cl)cc(Cl)c1Cl | 1.93% (inactive) |
| Nc1ccc(Cc2ccc(N)c(Cl)c2)cc1Cl | -12.3% (inactive) |
| CN(C)c1ccc(N(C)C)cc1 | -3.92% (inactive) |
| O=[N+]([O-])c1c(Cl)c(Cl)c(Cl)c(Cl)c1Cl | -12.6% (inactive) and -27.3% (inactive) |
| CN1CSC(=S)N(C)C1 | -15.3% (inactive) |
| ClCC(Cl)Cl | -18.4% (inactive) |
| C=CC(=O)OCCO | -1.05% (inactive) |
| CC(C)Br | -0.407% (inactive) |
| O=[N+]([O-])c1ccc(O)c([N+](=O)[O-])c1 | -1.57% (inactive) |
| CC(C)[N+](=O)[O-] | -8.31% (inactive) |
| CCCC[N+](=O)[O-] | -6.09% (inactive) |
| Cc1cc(-c2cc(C)c(N)c(C)c2)cc(C)c1N | 7.5% (inactive) |
| Nc1cc(Cl)ccc1O | -15.2% (inactive) |
| CCN(N=O)C(N)=O | 9% (inactive) |
| N#CC(Cl)(Cl)Cl | -13% (inactive) |
| CCCCC(CC)COC(=O)c1ccc(C(=O)OCC(CC)CCCC)c(C(=O)OCC(CC)CCCC)c1 (centres undefined) | -4.51% (inactive) |
| O=C(O)C(Br)CBr (centres undefined) | -8.07% (inactive) |

| SMILES | max response |
| --- | --- |
| Nc1c(Br)cc([N+](=O)[O-])cc1[N+](=O)[O-] | -10.1% (inactive) |
| O=[N+]([O-])c1ccccc1CCl | 2.01% (inactive) |
| Cc1cc(C)cc(OP(=O)(Oc2cc(C)cc(C)c2)Oc2cc(C)cc(C)c2)c1 | -21.5% (inactive) |
| N#CC(Br)Br | -22.9% (inactive) |
| O=C(O)C(Cl)Br (centres undefined) | 6.83% (inactive) |
| COP(=S)(OC)SCn1nnc2ccccc2c1=O | -22% (inactive) |
| Nc1ccc([N+](=O)[O-])cc1N | 7.69% (inactive) and 2.35% (inactive) |
| O=C(O)c1cccc(Cl)c1 | -0.932% (inactive) |
| Cc1cc(N=Nc2ccccc2C)ccc1N | -13.3% (inactive) and -11.6% (inactive) |
| OCCCCO | -3.14% (inactive) |
| O=[N+]([O-])c1cc(Cl)c(Cl)c(Cl)c1 | -14.7% (inactive) |
| CC(C)(COCC1CO1)COCC1CO1 (centres undefined) | -5.18% (inactive) |
| Cc1ccc2c(c1N)C(=O)c1ccccc1C2=O | -21.2% (inactive) and -23% (inactive) |
| COc1ccccc1N | -0.892% (inactive) |
| CC(C)(C)OOC(=O)c1ccccc1 | 7.08% (inactive) and -4.29% (inactive) |
| c1ccc(N=NNc2ccccc2)cc1 | 5.57% (inactive) and -4.44% (inactive) |
| COC(C)(C)C | -5.4% (inactive) |
| C(CCOCC1CO1)COCC1CO1 (centres undefined) | -15.1% (inactive) |
| O=[N+]([O-])/C=C/c1ccccc1 | -10.7% (inactive) |
